# Bioassay records deposited in PubChem by National Center for Advancing Translational Sciences (NCATS).
# Giardia kill = kills Giardia lamblia; Giardia lamblia trophozoite viability; activity change, % at 7.66 µM, hits read low; 340,000 tested, 0.15% active; in the data active = activity change below about -80%; inconclusive = between about -30% and that limit;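 also: parasites exposed to compound for two days anaerobically before the ATP read; % is scaled to controls: 0 for no effect and ±100 for the full control effect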
#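 Giardia trophozoites, 100 cells per well, were exposed to compounds for 48 hrs at 37 deg C under anaerobic conditions; viability was then read as ATP content by bioluminescence after 15-30 min at room temperature.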
# RORg inh = inhibitors of mouse ROR gamma transcriptional activity | 310,000 tested, 5.4% active | P51450 | AID 2551 | Potency, µM (top dose mostly 53.6 µM), without a hit: at the top dose activity change, negative = inhibition, hits mostly inhibitors | Drosophila S2 Gal4-RORgamma UAS-luciferase reporter, 20 h; also: potency is read from the fitted curve at half-maximal effect; % is scaled to controls: 0 for no effect and ±100 for the full control effect; nearly all actives have a fitted effect of over 60% in size
# Target sequence (P51450 whole entry, looked up, the tested form may be a part): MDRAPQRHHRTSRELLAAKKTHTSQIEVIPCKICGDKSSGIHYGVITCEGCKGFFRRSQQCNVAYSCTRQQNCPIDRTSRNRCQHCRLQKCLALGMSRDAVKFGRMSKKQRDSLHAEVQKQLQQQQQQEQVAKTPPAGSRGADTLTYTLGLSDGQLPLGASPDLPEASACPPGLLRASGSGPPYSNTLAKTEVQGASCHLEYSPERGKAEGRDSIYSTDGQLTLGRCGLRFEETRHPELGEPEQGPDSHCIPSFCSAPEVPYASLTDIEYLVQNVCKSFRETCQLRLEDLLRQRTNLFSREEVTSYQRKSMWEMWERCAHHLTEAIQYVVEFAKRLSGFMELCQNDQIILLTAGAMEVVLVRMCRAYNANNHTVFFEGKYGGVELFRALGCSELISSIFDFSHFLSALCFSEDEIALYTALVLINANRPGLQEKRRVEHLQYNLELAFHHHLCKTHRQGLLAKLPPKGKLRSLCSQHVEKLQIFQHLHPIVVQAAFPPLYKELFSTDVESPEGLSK
#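 A Gal4/UAS one-hybrid system in insect cells: metallothionein-promoter Gal4–ROR gamma fusion plus Photinus luciferase reporter. Copper sulfate 700 uM final, 20 hr ambient incubation, luminescent detection after 10 min with reagent.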
# a7 integrin act = integrin-mediated muscular dystrophy alleviation activation; alpha7betagal myoblasts, beta-gal FDG fluorescence, 48 h; Potency, µM (top dose mostly 38.3 µM), for inactives: at the highest dose activation, hits mostly activators; 350,000 tested, 0.064% active;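 also: potency is read from the fitted curve at half-maximal effect; 100% = response of the positive control SU9516; nearly all actives have a fitted effect of over 60% in size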
#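 Alpha7betagal+/- myoblasts (passage 13) were plated 16-24 hr, then exposed to compounds (1:260 dilution of DMSO stock) for 48 hours at 37C. After MPER lysis, β-galactosidase reporter activity was read as FDG fluorescence (ex 480/em 540) after 30 minutes.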
# ERG Ets-DNA blk = inhibitors of human ERG Ets domain-DNA interaction | fluorescence polarization, His-ERG Ets domain / labelled DNA | Potency, µM (titrated, usually from 76.9 µM), without a hit: top-dose FP activity, negative = inhibition, hits mostly inhibitors | 370,000 tested, 0.028% active | AID 624246; active = well fitted inhibition curve with a large enough effect in the polarisation, with a control signal flat; inconclusive = small, poorly fitted or top-dose-only effect, or effect the other way, or a change in a side signal; inactive = no such curve, though single readings can be large or run the other way; the % refers to the polarisation;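 also: polarization taken with two DNA probes labelled with fluorescein and Texas red; potency is read from the fitted curve at half-maximal effect; % of control where 0% means no effect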
#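 His-tagged ERG Ets domain (1 uM in the protein solution; 300mM KCl, 50mM Tris-HCl, 1mM EDTA, 1mM DTT, pH 7.5) received compound, then a probe mix of 5 nM fluorescein-DNA and 100nM Texas-615-DNA. Fluorescence polarization was read for both dyes.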
# Gal4-VP16 FLuc = inhibits Gal4-VP16 luciferase reporter, ROR gamma counter-screen; Potency, µM (highest dose often 53.6 µM), inactives show at the top dose activity, negative = inhibition, actives largely listed as inhibitors; 310,000 tested, 3.5% active; Drosophila S2 Gal4-VP16 UAS-luciferase, luminescence, 20 h; AID 2546;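 also: Gal4-VP16 expression switched on by copper sulfate through the metallothionein promoter; potency is read from the fitted curve at half-maximal effect; % is scaled to controls: 0 for no effect and ±100 for the full control effect; nearly all actives have a fitted effect of over 50% in size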
# * = called active by the depositor; ? = inconclusive; . = no result given; ! = not active in a repeat; [ ] = remark or other dose. Many of the other results were omitted from the sample, so hits are more common in it than they were. Unless noted, calls follow the shape of the dose curve; as a rule, active = well fitted curve in the direction sought with a large enough effect; inconclusive = small, poorly fitted or top-dose-only effect, or another doubt; inactive = no such curve, though single readings can be large; an effect the other way counts as inactive or inconclusive.
SMILES,Giardia kill,RORg inh,a7 integrin act,ERG Ets-DNA blk,Gal4-VP16 FLuc
CC/C(O)=C(/C#N)c1nnc2n1CCCCC2,-18,20µM*,-16%,.,?
NC(=S)N/N=C/c1ccc2c(c1)OCCO2,-15,11µM*,?,-5%,?
CC1CC=CC2C1C(=O)N(Cc1ccccc1)C2c1ccoc1 (centres undefined),-4,-19%,.,.,5%
COc1cc2c(cc1OC)C(C)N(C(=S)Nc1ccccc1)CC2 (centres undefined),12,?,-5%,1%,-14%
CSc1nnc(C(C)(C)C)c(=O)n1/N=C/c1c(O)ccc2ccccc12,-9,10µM*,-6%,11%,?
CCOc1ccccc1NC(=S)NCc1ccco1,-10,10µM*,-21%,0%,?
Cc1ccccc1NC(=S)c1ccc2ccccc2n1,-7,?,-18%,-3%,6.3µM*
O=C(Nc1nc2ccccc2n1CCN1CCOCC1)c1ccc(COc2ccccc2Br)o1,3,2µM*,-64%,2%,5.6µM*
CC1CCCCN1S(=O)(=O)c1ccc(C(=O)Nc2nnc(-c3ccncc3)o2)cc1 (centres undefined),-2,6%,-30%,2%,8%
COCc1nnc(NC(=O)CSc2ccccc2)s1,0,?,-13%,-3%,-27%
O=C(N/N=C1\CC(c2ccccc2)Oc2ccccc21)c1ccc(O)cc1 (centres undefined),-4,-38%,-27%,20%,?
O=C(Cn1cnc([N+](=O)[O-])n1)N/N=C/c1ccccc1O,4,7.1µM*,-21%,11%,?
O=C(NNC(=S)NC(=O)c1ccccc1[N+](=O)[O-])c1ccccc1[N+](=O)[O-],-4,-27%,18%,.,7%
CCOC(=O)[C@@H]1[C@H]2COc3cc(OC)ccc3[C@H]2N2C(=O)N(c3ccc(C(F)(F)F)cc3)C(=O)[C@]12C,-22,.,-36%,3%,.
COc1ccc(-c2nc3c4ccccc4n(CC(=O)N4CCN(c5ccc(F)cc5)CC4)c(=O)n3n2)cc1,.,.,.,-1%,.
CCOc1ccc(-n2nc3cc(C)c(N)cc3n2)cc1,-19,10µM*,0%,-26%,-27%
CC(C)C[C@@H](CC(=O)N[C@@H](CCC(=O)O)CC(=O)O)NC(=O)[C@@H]1CCCC[C@H]1NC(=O)C[C@@H](NC(=O)C[C@H](Cc1c[nH]c2ccccc12)NC(=O)[C@@H]1CNCC[C@H]1N)C(C)C,.,10%,.,.,-5%
CC1CCC(N2CC(=O)N(C3CCCCC3)C(c3ccc(F)cc3)C2=O)CC1 (centres undefined),.,.,.,1%,.
Nc1ccc(-c2nc3ccccc3[nH]2)cc1,-7,-29%,-14%,8%,-9%
O=C(NNC1=C(C(=O)C(F)(F)F)CCC1)c1ccccc1O,-20,11µM*,-11%,4%,?
COc1ccccc1N1CCN(C(=S)NC(=O)c2ccc([N+](=O)[O-])cc2)CC1,.,.,-9%,.,.
O=C(CNC(=O)c1ccccc1F)c1ccccc1,-3,11µM*,?,-8%,?
O=C(Nc1ccccc1Cl)C1CCN(S(=O)(=O)c2cccc3nonc23)CC1,10,7%,27%,3%,-12%
CCCn1c(/C=C/c2ccccc2)nc2ccccc21,-8,5.6µM*,-35%,5%,?
CCOc1ccccc1NC(=O)NCc1ccc2c(c1)CCN2C(=O)c1ccccc1,.,.,.,-1%,.
SMILES,Giardia kill,RORg inh,a7 integrin act,ERG Ets-DNA blk,Gal4-VP16 FLuc
Cc1c(Cl)cccc1NC(=S)NN,-20,3.5µM*,-4%,-1%,10µM*
CCCCNC(=O)Cn1ncc2c(C)n(Cc3cccc(Cl)c3)c(C)c2c1=O,.,.,.,-2%,.
O=C(/C=C/c1ccc(O)cc1)c1ccc(O)cc1O,7,1.8µM*!,.,-3%,?
Cc1cc(NC(=S)NC(=O)CC(C)C)ccc1Br,-22,2.8µM*,-4%,2%,?
Cc1cc(C)n2nc(C(=O)N/N=C/c3c4ccccc4cc4ccccc34)nc2n1,10,35µM*,-8%,-3%,18µM*
CC(NC(=O)Nc1ccc(Br)cc1)C(C)(C)C (centres undefined),-26,?,?,2%,3%
COc1cc([N+](=O)[O-])cc(/C=N/NC(=O)C(C)Nc2cccc3ccccc23)c1O (centres undefined),2,0.4µM*,-5%,-4%,0.5µM*
C/C(=N/NC(=O)c1cccs1)c1ccc(N2CCOCC2)cc1,-8,-9%,24%,4%,?
Cc1cc(-c2n[nH]c(=S)n2/N=C/c2ccc(C)s2)n[nH]1,-5,-36%,2%,-3%,-9%
OC(CNCCc1ccc(C(F)(F)F)cc1)COc1cccc2ccccc12 (centres undefined),-20,?,-9%,-6%,13µM*
COc1ccc(NCc2cc3cc4c(cc3n(CC(=O)Nc3cc(C)ccc3C)c2=O)OCCO4)cc1,.,.,.,-1%,.
Cc1ccc(C(=O)NC(=S)Nc2ccc(S(=O)(=O)N(C)c3ccccc3)cc2)cc1,17,7.1µM*,-6%,-2%,?
N/C(=N\OC(=O)c1ccc(=O)n(Cc2ccccc2)c1)c1ccccn1,-8,11%,?,0%,2%[10 µM]
CCOc1cc(CNC(=O)Cn2c(=O)c3cccn3c3ccc(F)cc32)cc(OCC)c1OCC,.,.,.,-4%,.
N/C(=N\OC(=O)c1ccc(Cl)cc1Cl)c1ccccn1,-6,7.1µM*,-10%,1%,?
Cc1cccc(C)c1N1CCN(CCn2c(=S)[nH]c3ccccc3c2=O)CC1,-14,10µM*,-23%,1%,?
CCOC(=O)c1n[nH]n2c1nc(=S)c1ccccc12,-13,6.3µM*,1%,4%,?
CC1(C)N=C(SCc2ccc(F)cc2)c2ccccc2N1,.,.,.,6%,.
O=C(C1CCC(=O)N(C2CCCC2)C1)N1CCN(Cc2cccc(Cl)c2)CC1 (centres undefined),-13,-26%,-15%,-6%,3%
O=C(CSc1nnc(-c2cc3ccccc3cc2O)n1Cc1ccco1)c1ccc(F)cc1,-9,-33%,-19%,4%,14µM*
CC1(C)CC(=O)c2sc(NC(=O)c3ccccc3)nc2C1,.,56%,.,.,6%
Nc1ccc2nc(-c3ccccc3)sc2c1,?,8.9µM*,3%,-2%,?
CCCN1C2CCCC1CC(NC(=O)c1cccc(Cl)c1)C2 (centres undefined),-15,-24%[1.91 µM],-12%,1%,-2%
CC1(C)CC(C)(c2ccc(O)cc2O)N(c2ccc3ccccc3c2)C(=S)N1 (centres undefined),-6,7.9µM*,16%,-2%,?
CCOC(=O)N1CCN(C(=O)c2ccc3c(=O)n(Cc4ccc(Cl)cc4)c(=S)[nH]c3c2)CC1,-18,5.6µM*,24%,0%,?
COc1ccc(-c2n[nH]c(=S)n2/N=C/C=C\c2ccccc2OC)cc1,-1,3.5µM*,-16%,7%,?
